# Source: PubChem BioAssay AID686977 (Southern Research Specialized Biocontainment Screening …, 2013)
# Among all 9,400 compounds or so, fewer than 10 were called active. Not shown: some 5% with an inconclusive outcome. These entries were drawn from the full list. Measured potencies and affinities stand elsewhere. A number with no mark means an inactive call. How the calls were made is not given here.
# Assay: Vibrio cholerae quorum sensing activators, luminescence (AID 686977)
# Conditions: V. cholerae quorum sensing reporter, 6 h, hits give high values; dose 50, dose unit µM unless noted
row,Compound,luminescence
1,CCOC(=O)/C(C#N)=C\c1ccc(N2CCN(C)CC2)cc1,0
2,CCOC(=O)C1CCN(C(=O)C2CCN(S(=O)(=O)c3cccc4cccnc34)CC2)CC1,0
3,Cc1n[nH]c(=S)c2nn(-c3ccccc3F)c(C)c12,0
4,Cn1c(C(=O)N2CCN(Cc3ccc4c(c3)OCO4)CC2)cc2c(=O)n(C)c3ccccc3c21,0
5,CCC(Cc1ccccc1)NC(=O)CN1C(=O)CSc2ncccc21 (centres undefined),0
6,OCCN1CCN(c2ncnc3ccc(Br)cc23)CC1,200
7,CC1=CC(C)(C)N(S(=O)(=O)c2ccc(F)cc2)c2ccccc21,0
8,COc1ccc(C(=O)Nc2cc3c(cc2C#N)OCO3)cc1S(=O)(=O)NCc1ccco1,0
9,CCOC(=O)c1c(C)nc2ccccc2c1C,40
10,CCc1nn(CC(=O)NCCCN2CCc3ccccc3C2)c(=O)c2cc3sccc3n12,0
11,COc1ccc(-n2nnnc2SCC#CCO)cc1,0
12,Cc1nnc(SCC(=O)NCc2ccco2)n1Cc1ccccc1,0
13,CC(C)OC(=O)CSc1nnc(-c2ccccc2)n1N,40
14,O=c1c2ccccc2nnn1CSc1nnc(-c2cccnc2)n1-c1ccccc1F,0
15,O=[N+]([O-])c1cc(-c2cnc3ccccc3n2)ccc1Oc1ccc(F)cc1,40
16,Cc1ccc(CN(C)C(=O)C2CCCN2C(=O)c2cccs2)o1 (centres undefined),320
17,CCn1cc(S(=O)(=O)CC(=O)Nc2cc(C)on2)c2ccccc21,0
18,CCCCN(C(=O)c1cnc2n(c1=O)CCS2)c1ccccc1,0
19,CCc1nc2c(cnn2-c2ccc(F)cc2)c(=O)n1-c1ccc(N2CCC(C)CC2)cc1,0
20,O=C(NCC(c1cccnc1)N1CCN(c2ccccc2F)CC1)c1ccco1 (centres undefined),0
21,CCC(C)NC(=O)CS(=O)Cc1nc(-c2cccc(OC)c2)oc1C (centres undefined),40
22,Cc1ccc(-c2nnc(SCc3nc(N)nc(Nc4ccccc4C)n3)n2N)cc1,0
23,O=C(NCc1ccco1)c1nnc(Cc2ccc(Cl)cc2)o1,0
24,CCOC(=O)C1=C(c2ccccc2)O/C(=C(\C(=O)OC)C(F)(F)F)S1,40
25,COc1ccc(C2N(C(=O)CN3CCOCC3)CCN2S(=O)(=O)c2ccccc2)cc1 (centres undefined),0

row,Compound,luminescence
1,Cc1cccc(N2CCN(C(=O)CN3CCOc4ccccc43)CC2C)c1 (centres undefined),0
2,Cc1onc(-c2ccccc2Cl)c1C(=O)Nc1cccc(-c2nc3ncccn3c2C)c1,40
3,CC(=O)CC(c1ccccc1)S(=O)(=O)c1ccc(C)cc1 (centres undefined),40
4,CCN(CC)c1ncnc2sc(C(=O)N3CCN(c4ccc(OC)cc4)CC3)c(C)c12,160
5,c1cc2c3c(cccc3c1)NC1(CCCCC1)N2,40
6,O=C(Nc1ccc(Cc2ccncc2)cc1)c1ccc(Cl)c([N+](=O)[O-])c1,0
7,COc1cccc(S(=O)(=O)NCc2ccc(C(=O)NCC3CCCO3)cc2)c1 (centres undefined),40
8,O=C(Nc1ccc2c(c1)OCCO2)c1ccc(CN2CCOCC2)cc1,0
9,COCCOC(=O)C1=C(C)NC2=C(C(=O)CC(c3cccs3)C2)C1c1ccsc1 (centres undefined),40
10,CCN1CCN(c2nc3c(c(=O)[nH]c(=O)n3C)n2CCSc2nc3ccccc3s2)CC1,0
11,CCc1ccc(C2CC(c3ccc(F)cc3)Nc3nc(N)nn32)cc1 (centres undefined),40
12,COc1ccccc1C(=O)N1CCNC(=O)C1CC(=O)Nc1cccc(C)c1 (centres undefined),0
13,O=C(O)c1[nH]c2ccccc2c1CC(=O)N1CCOCC1,0
14,Cc1cc(C(=O)Nc2c(C)nn(Cc3ccc(F)cc3)c2C)on1,0
15,COC(=O)c1ccc(NC(=O)CN(Cc2ccc(Cl)cc2)S(C)(=O)=O)cc1,0
16,CC(C)SCCCOc1ccc(C(C)(C)C)cc1,0
17,CCOC(=O)C1CCCN(c2c(NCCCN(C)c3ccccc3)c(=O)c2=O)C1 (centres undefined),0
18,COC(=O)c1ccc(NC(=O)CSc2nnc(COc3ccc4c(c3)CCCC4)o2)cc1,40
19,CCC(=O)NCCCOc1ccccc1,0
20,O=C(Nc1ccc2c(c1)CCC2)c1cc(S(=O)(=O)N2CCN(c3ccccc3)CC2)ccc1Cl,0
21,CCOC(=O)c1sc2nc(C)cc(C)c2c1NC(=O)c1ccco1,0
22,CCOC(=O)N1CCC(NC(=O)C(Cc2ccccc2)NC(=O)C2CCCCC2)CC1 (centres undefined),0
23,CCOc1cc(N2CCOCC2)c(OCC)cc1NC(=O)CN1CCc2ccccc2C1,0
24,CCn1ncc(C2=NOC(C(=O)NCc3ccc(OC)cc3)C2)c1C (centres undefined),0
25,COc1ccc(-n2c(Cn3c(=O)sc4ccccc43)nnc2SCC(=O)N2CCCCC2)cc1,0

row,Compound,luminescence
1,COc1ccc(NC(=O)c2c(NC(=O)CNCc3ccco3)sc3c2CCC3)c(OC)c1,40
2,COC(=O)c1nc2cc(C)ccn2c1F,40
3,Cc1ccc(NS(=O)(=O)c2cc(C(N)=O)ccc2C)cc1,0
4,Cc1ccc([N+](=O)[O-])cc1N=Cc1ccc(Br)s1,40
5,CC(=O)N(c1ccc(Br)cc1)C1C=CS(=O)(=O)C1 (centres undefined),0
6,Cc1cc2ccccc2n1CCNC(=O)c1cccs1,0
7,Cc1cc(C)nc(NC(=O)c2cnc3sccn3c2=O)n1,0
8,CCn1c(=O)cc(OCC(=O)NCCC(C)C)c2ccccc21,40
9,C=CCNC(=O)CN(c1cccc(Br)c1)S(C)(=O)=O,0
10,CCOC(=O)c1c(-c2ccccc2)csc1NC(=O)c1ccc(S(=O)(=O)N2CC(C)OC(C)C2)cc1 (centres undefined),40
11,COc1cc(C(=O)N(Cc2cccc(Cl)c2)C2CCS(=O)(=O)C2)cc(OC)c1OC (centres undefined),40
12,Cc1ccc2oc(=O)c3cnn(CC(=O)NC4CCN(Cc5ccccc5)CC4)c3c2c1,0
13,CC(C)C(=O)Nc1nc2cc3c(cc2s1)OCO3,0
14,COC(=O)c1[nH]c2cc(OC)ccc2c1NC(=O)CCN1CCN(c2ccccc2)CC1,40
15,O=C(Nc1cccc(F)c1)c1cccnc1N1CCOCC1,80
16,COc1ccccc1N1CCN(C(=O)Oc2ccccc2)CC1,0
17,COc1cc(S(=O)(=O)N2CCC(N3CCCCC3)CC2)ccc1-n1cnnn1,0
18,CC(Oc1ccc(-c2ccccc2)c(F)c1)c1ccn(S(=O)(=O)c2ccc(F)cc2)n1 (centres undefined),120
19,COc1ccccc1NC(=O)C1=C(C)NC(=O)NC1c1ccc(C)cc1 (centres undefined),80
20,O=C(O)CCCSCC(=O)Nc1ccccc1,0
21,O=C(C[n+]1ccc(C(=O)N/N=C/c2ccc(OCc3ccccc3)cc2)cc1)c1ccccc1,0
22,CCOC(=O)C1=C(C)Nc2nnnn2C1c1ccc(OC)c(Br)c1 (centres undefined),0
23,Cc1c(Cl)cccc1NC(=O)CN1C(=O)CSc2ncccc21,0
24,O=c1cc(NC2CCCCC2)c2ccccc2o1,0
25,CCOc1ccc(CNC(=O)C(CC)n2nc(C)n3c(cc4occc43)c2=O)cc1OC (centres undefined),0

row,Compound,luminescence
1,CNc1ccccc1-c1nc2ccccc2n(C)c1=O,0
2,O=C(Nc1ccc(Cl)cn1)C1CCCN1S(=O)(=O)c1ccc(Cl)cc1 (centres undefined),0
3,CCC(Oc1ccccc1)C(=O)Nc1ccccc1OC (centres undefined),0
4,CCOCCn1c(SCCc2ccccc2)nc2c1c(=O)[nH]c(=O)n2C,0
5,Cc1nn(C2CCS(=O)(=O)C2)c(Cl)c1/C=C/C(=O)OCC(=O)Nc1ccccc1OC(F)F (centres undefined),0
6,COc1ccc(S(=O)(=O)Cc2ccc(C(=O)NCc3ccccn3)o2)cc1,0
7,CCOC(=O)N1CCN(C(=O)CSc2nc3c([nH]c4ccccc43)c(=O)n2C)CC1,40
8,C#CCN1C(=O)C2C(C(=O)NC)C3C=CC2(O3)C1C(=O)NCc1ccc(OC)cc1 (centres undefined),40
9,CCCNC(=O)C(NS(=O)(=O)c1ccc2c(c1)c(=O)n(C)c(=O)n2C)c1ccccc1 (centres undefined),40
10,CN[C@H]1[C@@H](O)[C@H](O[C@H]2[C@@H](O)[C@@H](OC3OC(CN)=CCC3N)[C@H](N)C[C@@H]2N)OC[C@@]1(C)O (some centres undefined),"40 [dose 10, dose unit µg/mL]"
11,CCc1ccc(CCC(=O)Nc2ccc(C)c(C)c2)o1,0
12,CCc1cccc(OCCOCCN2CCCC2)c1,40
13,CCOC(=O)c1ccccc1NC(=O)c1cc(S(=O)(=O)N2CCOCC2)ccc1F,0
14,Cc1ccc(S(=O)(=O)CCc2nnc(NC(=O)C3CCCO3)s2)cc1 (centres undefined),0
15,COC(=O)c1cc(-c2ccc(Br)cc2)n[nH]1,0
16,CN(C)S(=O)(=O)c1ccc(S(=O)(=O)N2CCN(CCC#N)CC2)cc1,40
17,COc1cc(C2Nc3ccc4ncccc4c3C3=C2C(=O)CC(C)(C)C3)cc(OC)c1O (centres undefined),0
18,CN(CC(=O)N1CCc2ccccc2C1)S(=O)(=O)c1ccc2c(c1)c(=O)n(C)c(=O)n2C,40
19,CCOc1ccc(CCNC(=O)Cn2c(=O)oc3ccccc32)cc1OCC,0
20,COC(=O)c1cc(=O)n(CCc2ccc(OC)c(OC)c2)c(=Nc2ccc(F)c(Cl)c2)s1,40
21,CCc1nnc(NC(=O)CSc2nnc(-c3ccco3)n2C)s1,0
22,CN/C(=C/[N+](=O)[O-])NCCSCc1csc(CN(C)C)n1,"0 [dose 10, dose unit µg/mL]"
23,CCCCCCN1CC(O)=C(c2ccccc2)C1=N,0
24,CC1CCN(C(=O)CSc2nc3c(cnn3-c3ccc(Cl)cc3)c(=O)[nH]2)CC1,0
